In PubChem BioAssay (EPA / NIEHS):
Values joined by “and” are separate entries in the source; they are usually repeats but may differ in a detail not shown here. Equal values may be shown once. Some compounds were tested as several samples or in several runs, with calls that do not always agree. Active and inactive are the calls of the source. The calls were made as follows: active = hit-call score of the fitted dose curve at least 0.9, where 1 is the maximum; inactive = score below 0.9.

Columns and labels:
[1] = read-out: Matrix Metallopeptidase 9 (MMP9), MMP9 (gene 4318); assay: BSK_BF4T_MMP9: BioMAP Diversity Plus: BF4T Assay for Matrix Metallopeptidase 9 (MMP9) Biomarker Activity (AID 2284276); conditions: primary human bronchial epithelial cells with fibroblasts
Procedure, shortened: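 MMP-9 levels were measured by ELISA after 24 h exposure of bronchial epithelial cell/dermal fibroblast co-cultures, with DMSO as baseline. Parallel cultures were stained with 0.1% SRB after TCA fixation, read at 560 nm, to flag overt cytotoxicity.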

[2] = read-out: Interleukin-8 (IL8), CXCL8 (gene 3576); assay: BSK_IMphg_IL8: BioMAP Diversity Plus: IMphg Assay for Interleukin-8 (IL8) Biomarker Activity (AID 2284277); conditions: primary human endothelial cells with macrophages
Procedure, shortened: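 IL-8 levels were measured by ELISA 24 h after dosing in primary human venular endothelial cell–macrophage cultures, referenced to DMSO; parallel SRB staining monitored overt cytotoxicity.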

[3] = read-out: Intercellular Adhesion Molecule 1 (ICAM1), ICAM1 (gene 3383); assay: BSK_BE3C_ICAM1: BioMAP Diversity Plus: BE3C Assay for Intercellular Adhesion Molecule 1 (ICAM1) Biomarker Activity (AID 2284278); conditions: primary human bronchial epithelial cells
Procedure, shortened: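 ELISA read-out of ICAM-1 on human lung bronchial epithelial primary cells, 24 h post-dosing; positive-direction curve fit, DMSO = baseline. SRB total-protein staining of parallel cultures flagged overt cytotoxicity.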

[4] = read-out: Interferon-inducible T-cell alpha chemoattractant (ITAC), CXCL11 (gene 6373); assay: BSK_BE3C_ITAC: BioMAP Diversity Plus: BE3C Assay for Interferon-inducible T-cell alpha chemoattractant (ITAC) Biomarker Activity (AID 2284279); conditions: primary human bronchial epithelial cells
Procedure, shortened: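 ELISA for I-TAC in primary human bronchial epithelial cultures 24 h post-treatment, fitted relative to DMSO baseline in positive direction. Cytotoxicity checked in parallel cultures by sulforhodamine B protein staining.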

[5] = read-out: Interleukin-8 (IL8), CXCL8 (gene 3576); assay: BSK_BE3C_IL8: BioMAP Diversity Plus: BE3C Assay for Interleukin-8 (IL8) Biomarker Activity (AID 2284280); conditions: primary human bronchial epithelial cells
Procedure, shortened: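 Measured at 24 h after treatment, IL-8 from human primary bronchial epithelial cells is determined by ELISA, and the response is modelled as increasing relative to DMSO negative control.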

[6] = read-out: Epidermal growth factor receptor (EGFR), EGFR (gene 1956); assay: BSK_BE3C_EGFR: BioMAP Diversity Plus: BE3C Assay for Epidermal growth factor receptor (EGFR) Biomarker Activity (AID 2284281); conditions: primary human bronchial epithelial cells
Procedure, shortened: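 Measured 24 h after dosing in primary human bronchial epithelial cultures, EGFR was read by ELISA; gain of signal over DMSO control defined activity.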

[7] = read-out: KRT18 (gene 3875); assay: BSK_BE3C_Keratin818: BioMAP Diversity Plus: BE3C Assay for Keratin 818 Biomarker Activity (AID 2284282); conditions: primary human bronchial epithelial cells
Procedure, shortened: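 ELISA read-out of Keratin 8/18 in BE3C human bronchial epithelial cultures, 24 h post-dosing; positive-direction fit vs DMSO baseline.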

[8] = read-out: Matrix Metallopeptidase 9 (MMP9), MMP9 (gene 4318); assay: BSK_BE3C_MMP9: BioMAP Diversity Plus: BE3C Assay for Matrix Metallopeptidase 9 (MMP9) Biomarker Activity (AID 2284283); conditions: primary human bronchial epithelial cells
Procedure, shortened: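 Human primary bronchial epithelial cells in the BE3C system were dosed with compound for 24 h. MMP-9 was measured by ELISA, and the positive-direction response was fitted relative to DMSO as baseline. Parallel SRB staining gauged cytotoxicity.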

[9] = read-out: Plasminogen activator inhibitor-1 (PAI1), SERPINE1 (gene 5054); assay: BSK_CASM3C_PAI1: BioMAP Diversity Plus: CASM3C Assay for Plasminogen activator inhibitor-1 (PAI1) Biomarker Activity (AID 2284284); conditions: primary human coronary artery smooth muscle cells;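 also: PAI-1 protein level measured by ELISA 24 h after dosing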
[10] = read-out: Monocyte Chemoattractant Protein-1 (MCP1), CCL2 (gene 6347); assay: BSK_hDFCGF_MCP1: BioMAP Diversity Plus: hDFCGF Assay for Monocyte Chemoattractant Protein-1 (MCP1) Biomarker Activity (AID 2284285); conditions: primary human foreskin fibroblasts
Procedure, shortened: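 MCP-1 ELISA readout was taken 24 hours after dosing primary human dermal fibroblasts in the hDFCGF system, with DMSO as baseline. Parallel sulforhodamine B staining of total protein tracked overt cytotoxicity.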

[11] = read-out: Vascular cell adhesion molecule 1 (VCAM1), VCAM1 (gene 7412); assay: BSK_IMphg_VCAM1: BioMAP Diversity Plus: IMphg Assay for Vascular cell adhesion molecule 1 (VCAM1) Biomarker Activity (AID 2284286); conditions: primary human endothelial cells with macrophages
Procedure, shortened: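 ELISA read-out of VCAM-1 on venular endothelial cell/macrophage co-cultures at 24 h post-treatment, with DMSO as baseline and positive-direction fitting. Parallel sulforhodamine B total-protein staining (560 nm) served as the overt cytotoxicity measure.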

[12] = read-out: Intercellular Adhesion Molecule 1 (ICAM1), ICAM1 (gene 3383); assay: BSK_hDFCGF_ICAM1: BioMAP Diversity Plus: hDFCGF Assay for Intercellular Adhesion Molecule 1 (ICAM1) Biomarker Activity (AID 2284287); conditions: primary human foreskin fibroblasts
Procedure, shortened: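 ICAM-1 ELISA readout 24 h after dosing, DMSO as baseline, in human dermal foreskin fibroblast cultures. Cytotoxicity checked in parallel wells by SRB staining (0.1% SRB, 10% TCA fixation, 560 nm).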

[13] = read-out: CD40, CD40 (gene 958); assay: BSK_IMphg_CD40: BioMAP Diversity Plus: IMphg Assay for CD40 Biomarker Activity (AID 2284288); conditions: primary human endothelial cells with macrophages
Procedure, shortened: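 ELISA read-out of cell-surface CD40 at 24 h in human venular endothelial cell/macrophage co-cultures. Activity fitted in the positive direction against DMSO; parallel SRB staining (560 nm) gauges overt cytotoxicity.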

[14] = read-out: TIMP metallopeptidase inhibitor 2 (TIMP2), TIMP2 (gene 7077); assay: BSK_hDFCGF_TIMP2: BioMAP Diversity Plus: hDFCGF Assay for TIMP metallopeptidase inhibitor 2 (TIMP2) Biomarker Activity (AID 2284289); conditions: primary human foreskin fibroblasts
Procedure, shortened: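 Primary human foreskin fibroblasts in the hDFCGF system, dosed for 24 h; TIMP-2 level measured by ELISA, fitted in the positive direction against DMSO; cytotoxicity checked in parallel by sulforhodamine B total protein staining.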

[15] = read-out: Interleukin-1 alpha (IL1a), IL1A (gene 3552); assay: BSK_IMphg_IL1a: BioMAP Diversity Plus: IMphg Assay for Interleukin-1 alpha (IL1a) Biomarker Activity (AID 2284290); conditions: primary human endothelial cells with macrophages
Procedure, shortened: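 IL-1α is quantified by ELISA at 24 h in the endothelial/macrophage IMphg co-culture, with gain of signal fitted relative to DMSO. Parallel SRB total-protein staining flags overt toxicity.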

[16] = read-out: E-selectin (Homo sapiens) (UniProt P16581); assay: BSK_IMphg_ESelectin: BioMAP Diversity Plus: IMphg Assay for Eselectin Biomarker Activity (AID 2284291); conditions: primary human endothelial cells with macrophages
Procedure, shortened: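 Analysed against DMSO baseline in the positive fitting direction, this endpoint is an ELISA read of E-selectin. It comes from human venular endothelial cells co-cultured with macrophages, sampled 24 h post-dose.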

[17] = BSK_IMphg_SRB: Viability Assessment in the BioMAP Diversity Plus: IMphg Assay (AID 2284292); conditions: primary human endothelial cells with macrophages;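 also: measured one day after compound addition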
Procedure, shortened: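 SRB viability endpoint: cultures of human endothelial cells plus macrophages fixed with 10% TCA, stained with 0.1% SRB, read at 560 nm 24 h post-dosing. Only gain-of-signal fitted, relative to DMSO.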

[18] = read-out: Macrophage colony-stimulating factor (MCSF), CSF1 (gene 1435); assay: BSK_IMphg_MCSF: BioMAP Diversity Plus: IMphg Assay for Macrophage colony-stimulating factor (MCSF) Biomarker Activity (AID 2284293); conditions: primary human endothelial cells with macrophages
Procedure, shortened: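 M-CSF was measured by ELISA in human venular endothelial cell/macrophage co-cultures dosed for 24 hours. Sulforhodamine B staining of parallel cultures assessed cytotoxicity; data fitted against DMSO baseline.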

[19] = read-out: Interleukin-10 (IL10), IL10 (gene 3586); assay: BSK_IMphg_IL10: BioMAP Diversity Plus: IMphg Assay for Interleukin-10 (IL10) Biomarker Activity (AID 2284294); conditions: primary human endothelial cells with macrophages
Procedure, shortened: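 IL-10 read by ELISA after 24 h chemical exposure of primary human venular endothelial cell/macrophage cocultures, with DMSO as baseline. Parallel SRB staining (560 nm) gauged overt cytotoxicity.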

[20] = BSK_IMphg_SRB.Mphg: Macrophage Viability Assessment in the BioMAP Diversity Plus: IMphg Assay (AID 2284295); conditions: primary human endothelial cells with macrophages
Procedure, shortened: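 Cytotoxicity read-out: parallel cultures fixed with 10% TCA, stained with 0.1% sulforhodamine B, read at 560 nm. System combines venular endothelium and macrophages; sampled 24 h post-dosing, fitted positively relative to DMSO control.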

Measured: AC50

Sequence of E-selectin (Homo sapiens) (P16581 whole entry, looked up): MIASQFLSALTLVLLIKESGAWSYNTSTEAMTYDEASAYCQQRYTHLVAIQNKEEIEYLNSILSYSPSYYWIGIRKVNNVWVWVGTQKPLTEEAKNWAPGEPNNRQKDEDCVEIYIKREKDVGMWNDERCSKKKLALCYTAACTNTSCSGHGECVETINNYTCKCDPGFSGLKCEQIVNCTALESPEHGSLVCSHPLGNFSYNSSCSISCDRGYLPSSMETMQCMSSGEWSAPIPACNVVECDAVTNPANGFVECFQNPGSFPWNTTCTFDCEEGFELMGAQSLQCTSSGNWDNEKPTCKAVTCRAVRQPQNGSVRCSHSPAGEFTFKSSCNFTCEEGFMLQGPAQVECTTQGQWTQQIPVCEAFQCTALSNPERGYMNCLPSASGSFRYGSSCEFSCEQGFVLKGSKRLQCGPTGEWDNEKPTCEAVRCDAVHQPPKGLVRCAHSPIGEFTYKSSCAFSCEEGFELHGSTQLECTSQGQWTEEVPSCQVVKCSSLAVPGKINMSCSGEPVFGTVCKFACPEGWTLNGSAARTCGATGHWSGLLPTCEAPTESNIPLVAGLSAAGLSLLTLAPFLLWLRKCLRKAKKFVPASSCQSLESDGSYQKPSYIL

O=C(O)C(F)(F)C(F)(F)C(F)(F)C(F)(F)C(F)(F)F
inactive: all assays above

COc1ccc(O)c(C(C)(C)C)c1
inactive: [3] | [4] | [5] | [6] | [7] | [8] | [9] | [10] | [12] | [14]

O=S(=O)(O)C(F)(F)C(F)(F)C(F)(F)C(F)(F)C(F)(F)C(F)(F)F
active: [2] 22.9 µM | [16] 37.6 µM | [19] 46.3 µM and 19 µM
inactive: [1] | [2] | [3] | [4] | [5] | [6] | [7] | [8] | [9] | [10] | [11] | [12] | [13] | [14] | [15] | [16] | [17] | [18] | [20]

O=S(=O)(O)C(F)(F)C(F)(F)C(F)(F)C(F)(F)F
active: [2] 30 µM and 33.4 µM
inactive: all other assays above

O=C(O)C(F)(F)C(F)(F)C(F)(F)C(F)(F)C(F)(F)C(F)(F)C(F)(F)C(F)(F)F
inactive: [6] | [9] | [10] | [11] | [12] | [14] | [15] | [16] | [17] | [18] | [20]
active: [1] 44.2 µM and 45.2 µM | [2] 15.8 µM and 5.94 µM | [3] 56.4 µM and 54.7 µM | [4] 49.1 µM and 56 µM | [5] 23.3 µM and 24.3 µM | [7] 30 µM and 47.6 µM | [8] 54 µM and 56.6 µM | [11] 30 µM | [13] 30 µM and 44.9 µM | [17] 44.9 µM | [19] 39 µM and 21.3 µM | [20] 18 µM

NS(=O)(=O)C(F)(F)C(F)(F)C(F)(F)C(F)(F)C(F)(F)C(F)(F)C(F)(F)C(F)(F)F
active: [1] 23.3 µM and 34 µM | [2] 52.1 µM and 14.9 µM | [3] 55 µM and 53 µM | [4] 43.2 µM and 36.9 µM | [5] 24.3 µM and 11.4 µM | [6] 25.1 µM and 38 µM | [7] 46.9 µM and 48 µM | [8] 30 µM | [10] 21.7 µM and 17.3 µM | [11] 47.3 µM and 56.6 µM | [12] 12.1 µM and 15.7 µM | [13] 31.8 µM and 25.7 µM | [14] 53.9 µM and 52.3 µM | [15] 53.6 µM and 52.9 µM | [16] 39.9 µM and 30 µM | [17] 51 µM and 48.3 µM | [18] 30 µM | [19] 48.2 µM and 47.2 µM | [20] 43.4 µM and 48.1 µM
inactive: [9] | [18]

O=C(O)C(F)(F)C(F)(F)C(F)(F)C(F)(F)C(F)(F)C(F)(F)C(F)(F)C(F)(F)C(F)(F)F
inactive: [2] | [6] | [7] | [9] | [15] | [18]
active: [1] 20 µM and 20.5 µM | [3] 16.9 µM and 14.6 µM | [4] 12.8 µM and 13.7 µM | [5] 10.1 µM and 14.2 µM | [6] 7.27 µM | [7] 14.5 µM | [8] 15.1 µM and 17.4 µM | [10] 56.1 µM and 56.6 µM | [11] 54.8 µM and 26.9 µM | [12] 49.8 µM and 49 µM | [13] 45.9 µM and 42.3 µM | [14] 11.2 µM and 19.7 µM | [16] 47.6 µM and 50.2 µM | [17] 53.8 µM and 46.6 µM | [19] 49.6 µM and 45.5 µM | [20] 44.9 µM and 46.2 µM
